VLA-4 antagonist: blocks LDV-FITC ligand binding to Mn2+-activated human VLA-4 integrin; Jurkat cells, LDV-FITC binding with Mn2+, flow cytometry; 100% = Mn2+-driven binding gain fully reversed; inhibition, % at 10 µM (by protocol); 24,000 compounds, 0.2% hits; AID 529;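 active = inhibition above 50%; inconclusive = compound itself fluorescent, judged against control cell fluorescence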;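 note: 0% = Mn2+ stimulated cells lacking compound and 100% = ligand binding without Mn2+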
Autofluor Jurkat: compound fluoresces in Jurkat cells, VLA-4 screen interference. 24,000 compounds, 0.61% hits. AID 576. compound autofluorescence, flow cytometry; stronger effect = higher value; 1 = vehicle-only cell background. fluorescence ratio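 (tested at 10 µM compound in the well)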;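 active = fluorescence ratio above 2.44, which is 1 plus 3 SD of all ratios; inconclusive = signal too bright to measure linearly, ratio around 10 or more; inactive = fluorescence ratio below 2.44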;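 note: green fluorescence of cells measured with 488 nm excitation and 530 nm emission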
VLA-4 allo ag: allosterically activates the human VLA-4 integrin; P13612; Jurkat cells, LDV-FITC binding, flow cytometry; activation, % at 10 µM (by protocol); 24,000 tested, under 10 active; AID 528;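 active = fluorescent ligand binding to cells raised by more than 40% of the manganese-induced maximum; inconclusive = compound's own fluorescence above 85% of the ligand control signal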;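 note: 0% = ligand binding without compound and 100% = manganese-stimulated maximal binding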
FPR ligand: binds the human formylpeptide receptor FPR; inhibition, % (concentration not given with the values); 24,000 compounds, 0.74% hits; FPR-expressing cells, fluorescent ligand binding, flow cytometry; AID 440;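 note: 0% = buffer wells and 100% = receptor blocker peptide wells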
Target sequence (P21462 whole entry, looked up): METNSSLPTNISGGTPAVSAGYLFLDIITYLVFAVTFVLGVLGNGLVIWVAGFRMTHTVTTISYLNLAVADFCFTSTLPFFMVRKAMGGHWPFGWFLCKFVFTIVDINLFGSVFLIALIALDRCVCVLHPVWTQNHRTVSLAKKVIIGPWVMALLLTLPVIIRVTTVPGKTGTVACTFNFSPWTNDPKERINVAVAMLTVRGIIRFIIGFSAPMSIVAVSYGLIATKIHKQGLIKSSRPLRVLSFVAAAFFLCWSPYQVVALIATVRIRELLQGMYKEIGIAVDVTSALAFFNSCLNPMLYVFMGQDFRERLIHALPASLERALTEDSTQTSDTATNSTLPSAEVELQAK
FPRL1 binder: binds the human formylpeptide receptor-like-1 FPRL1 | FPRL1-expressing cells, fluorescent ligand binding inhibition, flow cytometry | 24,000 compounds, 0.3% hits | inhibition, % (test concentration not listed) | P25090 | AID 441;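 note: 0% = buffer alone and 100% = receptor blocker peptide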
LNCaP diff act: LNCaP prostate cell differentiation activation; flow cytometry side scatter, 4 d; side scatter shift, % at 10 µM; 24,000 compounds, 0.56% hits;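 active = side scatter shift above 30%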;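 note: androgen-responsive LNCaP prostate cancer cells in charcoal-stripped serum medium; percent of cells past a gate set so DMSO wells show 10% shift; higher shift means more granular cells and more differentiation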
Starred values were filed as active, the others as inactive; ? = inconclusive; / = no result shown. Sampled rows, rich in hits. Any-hit rate of the full collection: about 1.9%. Cut-off read from the data, not from the text of the source, unless noted: active = inhibition above about 30%; inconclusive = no clear call, values can overlap the other calls; inactive = below that.

SMILES	VLA-4 antagonist	Autofluor Jurkat	VLA-4 allo ag	FPR ligand	FPRL1 binder	LNCaP diff act
COc1ccc(C2C(C(=O)c3ccco3)=C(O)C(=O)N2CCc2ccccc2)cc1OC (configuration not stated)	/	/	/	80*	-6	/
CCN(CCNC(=O)Nc1ccc(Cl)cc1)c1ccccc1	11	1.1	-21	-2	8	21
COc1ccc(C)cc1NC(=O)C1CCCCC1C(=O)O (configuration not stated)	/	/	/	32*	26	/
O=c1c2c(nc3c(-c4ccc(Cl)cc4)c[nH]n13)CCCC2	/	/	/	71*	1	/
CCC(C)NC(=O)c1cn(C)c(=O)c2cc(OC)c(OC)cc12 (configuration not stated)	23	0.91	-2	6	6	37*
CCC(=O)N1CCNC(=O)C1CC(=O)Nc1ccc(C)c(Cl)c1 (configuration not stated)	52*	1	-9	0	10	6
Cc1ccc(S(=O)(=O)Nc2nc3ccccc3nc2NCc2ccco2)cc1	?	4.8*	?	-3	2	9
CCOc1ccc(C(=O)CN2CCN(S(=O)(=O)c3ccc(OC)cc3)CC2)cc1	5	1.1	-5	13	2	5
COc1cccc(N2CCN(Cc3nc(N)nc(Nc4ccccc4OC)n3)CC2)c1	-8	1.1	2	0	0	12
N#CC1=C(N)N(c2ccc(Oc3ccccc3)cc2)C(=O)C1	-1	1	-4	-6	0	7
CC(NC(=O)CC1Nc2ccccc2NC1=O)c1ccccc1 (configuration not stated)	-8	1.2	3	-6	-3	9
COc1ccccc1-n1c(CNC(=O)c2ccco2)nnc1SCC(=O)Nc1ccc(F)cc1	-1	1	-3	47*	3	5
O=C(C1=C(O)C(=O)N(Cc2ccccc2)C1c1ccncc1)c1ccco1 (configuration not stated)	-10	1.1	6	32*	2	4
COc1ccc(CCN2C(=O)C3C4C=CC(C4)C3C2=O)cc1OC (configuration not stated)	-31	1.1	2	-2	-2	8
Cc1ccc(N2CCN(C(=O)C3CCN(S(=O)(=O)c4cccc5nsnc45)CC3)CC2C)cc1 (configuration not stated)	6	1.1	1	-6	-2	9
COc1ccc(Nc2nc(N)nc(CN3CCC(Cc4ccccc4)CC3)n2)cc1	7	1	5	-5	6	49*
COc1ccccc1-c1nnc(Nc2nc3c(OC)cccc3s2)o1	12	1.1	2	-4	4	18
O=C(O)C1CCCCC1C(=O)Nc1ccc(F)cc1F (configuration not stated)	/	/	/	-8	-9	/
COc1ccc(-c2nnc3ccc(SCC(=O)N4CCN(c5ccccc5)CC4)nn23)cc1OC	-4	1	-15	11	1	6
COc1ccc(OC)c(C2C(C(=O)c3cccs3)=C(O)C(=O)N2c2cc(C)on2)c1 (configuration not stated)	/	/	/	56*	0	/
CCN(CCCn1c(SCC#N)nc2ccccc2c1=O)c1ccccc1	?	1.1	?	-1	-26	2
Cc1cc(N2CCN(C)CC2)nc2ccc(NC(=O)c3ccc(Br)o3)cc12	?	1.2	?	2	5	35*
CCOC(=O)N1CCC(NC(=O)C2CCCN(Cc3nc(-c4cccc(Cl)c4)oc3C)C2)CC1 (configuration not stated)	?	0.92	?	0	0	4
O=C(O)c1ccc2c3c(ncnc13)-c1ccccc1C2=O	1	1.3	4	0	14	3
COc1ccc(Cc2n[nH]c(=O)c3ccccc23)cc1OC	-14	0.98	5	6	-5	/
SMILES	VLA-4 antagonist	Autofluor Jurkat	VLA-4 allo ag	FPR ligand	FPRL1 binder	LNCaP diff act
CCc1c(C)nc2c(C#N)c(C)[nH]n2c1=O	/	/	/	50*	27	/
Cc1ccc(C)c2[nH]c(=O)c(CN(CCN3CCCC3)C(=O)Nc3cccc(Cl)c3)cc12	7	1.1	-2	-2	-3	73*
Cc1ccccc1-n1c(Cn2c(=O)sc3ccccc32)nnc1SCC(N)=O	-11	0.99	4	4	6	7
c1cncc(-c2nc3ccccc3o2)c1	?	9.8*	?	?	?	28
CCc1cc2c(=O)c(-c3cnn(-c4ccccc4)c3)c(C(F)(F)F)oc2c(CN(C)C)c1O	/	/	/	-5	-5	/
Cc1cc2c(cc(C(=O)NCc3cccnc3)n2Cc2ccc(Cl)cc2)o1	?	1.5	?	6	-10	4
CCCCC[C@H](O)/C=C/[C@H]1C=CC(=O)[C@@H]1C/C=C\CCCC(=O)O	-58	1.2	42*	-3	0	1
CCOc1cccc2cc(-c3nnc(-c4ccccc4)o3)c(=O)oc12	1	0.98	-2	0	0	9
CCOc1ccc(NC(=O)CN2C(=O)C3CCCN3C2=O)cc1 (configuration not stated)	1	1.1	-8	7	4	5
CCOc1ccc(C2C(C(=O)c3ccco3)=C(O)C(=O)N2CCCn2ccnc2)cc1 (configuration not stated)	/	/	/	70*	1	/
CCCN(CCC)CCNC(=O)C1CCN(Cc2nc(-c3ccc(Cl)cc3)oc2C)CC1	20	1	2	4	-2	87*
C=CCOc1ccccc1/C=c1\sc2nc(=O)c(C)nn2c1=O	-24	1.1	10	13	21	6
CC(C(=O)N1c2ccc(F)cc2CCC1C)N1C(=O)c2ccccc2C1=O (configuration not stated)	-25	1	-8	-3	0	12
COc1ccc(C2C(C(=O)c3ccco3)=C(O)C(=O)N2Cc2cccnc2)cc1OC (configuration not stated)	/	/	/	38*	28	/
O=C(NCc1ccccc1)N1CCn2c(nc3ccccc32)C1	-17	1.1	1	1	9	5
COc1ccc(N2CCN(CCCNS(=O)(=O)c3c(C)noc3/C=C/N(C)C)CC2)cc1	-6	1.1	-3	-2	-2	4
Cc1cc(N2CCN(C3CCCC3)CC2)n2c(nc3ccccc32)c1C#N	2	0.94	-1	8	1	16
CN(C)c1ccc(C2C=C(c3ccc(Cl)cc3OC(F)F)Nc3ncnn32)cc1 (configuration not stated)	?	2.8*	?	-29	-32	16
CC1CCCN(CCCNC(=O)c2coc3nc4ccccc4nc23)C1 (configuration not stated)	?	4.7*	?	-4	-11	7
COc1ccc(CCNC(=O)CC2Nc3ccccc3NC2=O)cc1OC (configuration not stated)	?	1.5	?	0	-8	13
